For 40 sequences, ETS1 binding intensity results are on record in the supplement of paper PMC10681739.

In this assay the target is T1, ETS1 (UniProt P14921).
T1 sequence: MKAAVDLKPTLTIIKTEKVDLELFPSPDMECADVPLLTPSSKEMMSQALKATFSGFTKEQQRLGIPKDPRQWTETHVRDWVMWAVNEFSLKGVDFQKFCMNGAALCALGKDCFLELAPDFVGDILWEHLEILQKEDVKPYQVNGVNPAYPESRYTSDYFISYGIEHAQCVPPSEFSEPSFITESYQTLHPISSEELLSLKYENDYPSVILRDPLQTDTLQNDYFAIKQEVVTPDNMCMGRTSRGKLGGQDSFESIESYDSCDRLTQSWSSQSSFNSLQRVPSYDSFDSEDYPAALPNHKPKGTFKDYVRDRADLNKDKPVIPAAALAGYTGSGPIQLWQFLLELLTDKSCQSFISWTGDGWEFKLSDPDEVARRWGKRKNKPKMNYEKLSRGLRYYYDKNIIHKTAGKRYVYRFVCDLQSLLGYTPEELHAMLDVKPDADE
In words: ETS1 binding intensity (PBM fluorescence) in presence of RUNX1, normalised to ETS1-only experiment (arbitrary fluorescence units); higher = stronger binding. Particulars: ETS1 concentration 1 nM; RUNX1 concentration 25 nM. Here is the method:
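Cooperative genomic-context PBM: 36-bp genomic probes with neighbouring ETS1 and RUNX1 sites, double-stranded on Agilent 4x180k arrays. Full-length recombinant human ETS1 (1 nM) was incubated alone or with RUNX1 (25 nM) and detected with anti-ETS1 antibody plus Alexa488 secondary. Value is the median fluorescence intensity over 4 replicate spots; the ETS1+RUNX1 data were normalised to the ETS1-only data using probes without RUNX1 sites. The 36-bp variable region sits on the array probe with constant linker/primer flanks that are not printed.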
With TTCACAACACAGGATGTGCGGTATTATACGGCAAAG, the ETS1 binding intensity was found to be 11200.

GATCTGTGCTCAGGATGTGGTGAGAGAATAAGGAAG: the ETS1 binding intensity came out at 2870.

Take TTCTTCCGGCAACTGCTGCTGAGGCTGCGGTGGCGG: the ETS1 binding intensity amounted to 899.

With CGGCCTCTTCCGGTCACCTGGCCCGTCGCGGTCCCG, the ETS1 binding intensity came to 1520.

For CACGCCTGCGGAAGATGAAAACCACACGTCATGCAG, the ETS1 binding intensity stood at 803.

Regarding GACCGAGAGGAAGCAGCAAGGATCCTGCGGTTCCAG, the ETS1 binding intensity was found to be 1990.

For the sequence GTACTGAGTCACAGGAAACCACAAGGGAAGGGTCCC, the ETS1 binding intensity came to 4720.

Take ACACCCCAGGCAGGATGTGGTAGGGGTTGCCCCAGA: the ETS1 binding intensity stood at 5030.

With AAAGAGAAAGGAAACAAAGTATAGCACCACAGTGAG, the ETS1 binding intensity came out at 554.

For the sequence GCGCCCCGTCCTTCCGCAGCCCAACCGCCTCTTCCC, the ETS1 binding intensity stood at 383.

Turning to GCTGATAAAACAGGATGTGGTAAAGAAGCCGGCCAA, the ETS1 binding intensity is 18000.

Take CTGGTAGAAAAGGAAGCAGGTTGTGGTGAGCATTTA: the ETS1 binding intensity amounted to 1720.

Turning to AGCAGATTTGCTGCAGGAAACCACCGAGTCTCACGG, the ETS1 binding intensity amounted to 1490.

As for GGACTCTGGCAGGAAGCTGTTTGTGGTTGTCACACC, the ETS1 binding intensity was found to be 11000.

Consider ACTAGAAGCGGAAGTAGTTGTGGGCGCCTTTGCAAC, for which the ETS1 binding intensity amounted to 7470.

Take GCTATCCCCGCCCCTTCCTGTGGGCTGGCGCCCGAT: the ETS1 binding intensity came out at 489.

As for GGAAAGCGGAAGAAAAAAGCAAGATGGGACCGCAAG, the ETS1 binding intensity was 928.

On to CACTCCCCGCATCCGGTCTGCGGCGCGCTCGGGGCC, for which the ETS1 binding intensity was determined as 4710.

Consider CAAGCCACTTCCTTTCTTGCTCCCACAACCTGTGTT, for which the ETS1 binding intensity was 471.

As to GTGGTCGGGAGGGGAAGTGAGGCGGTTACCTCGGCG, the ETS1 binding intensity worked out at 689.

Take CCACCACTCTAAGCAGGATGCGGTGCGACCCAAGAG: the ETS1 binding intensity stood at 2470.

Take TGCTTCCGGCGGGCGCTTGCTCCCCGCGGTCCGCAC: the ETS1 binding intensity came to 762.

As for GGTTTCGCTTCCGGGTTAGGCGGCCGCAGAAGCGTA, the ETS1 binding intensity turned out to be 1340.

As for AAATCACGTACCCGGAAACCACATGCACAGAAGTGG, the ETS1 binding intensity is 2930.

Turning to GTGCTGAGCAGCTTCCCGTCTGCGGTGAAGACAGCC, the ETS1 binding intensity was found to be 1040.

For GAGGCCGAAAGGAAGTTTGAGGTTAAGCACAAGATG, the ETS1 binding intensity stood at 1900.

Consider AGTCAAACAGGATGTGGCTGGGGAGGCGGTTGTCAC, for which the ETS1 binding intensity turned out to be 4660.

On to AGCTTCCTGTTTGGCCTTGCTGATGTCACCGCATTA, for which the ETS1 binding intensity was found to be 1090.

With TAAATACCTCACAGGAAATTTGAGGTTGGATGAGAT, the ETS1 binding intensity was 2320.

Take TACTACTTACCAGCAGGATGTGGTCCCTGCCCACTG: the ETS1 binding intensity was 7040.

On to CAGCTAGCCGGAAGAAGCTGCGGCGACAGCGTCCTG, for which the ETS1 binding intensity was determined as 2110.

On to CTGACAGCTTCCGCACAAAGCGCGGTCTATTTCTCC, for which the ETS1 binding intensity is 544.

Consider GTATGGGAAGTGATCTGGCTGCAAACCGCAAGAGAG, for which the ETS1 binding intensity worked out at 2730.

As for GTTCATCCAGGAAACCCCAACCCAGTGCCGCAGTAT, the ETS1 binding intensity is 464.

On to TGGTTTCTCACTGGCGGATGTGGGTGGGTCGCCTCC, for which the ETS1 binding intensity was 6390.

With GGCTTGATTGAACGAGGATGTGGTTCTTGGGTGGGA, the ETS1 binding intensity is 1770.

With TTTTTTCCGCCTGTAGGGTCACATTGTGGTTGATTG, the ETS1 binding intensity was found to be 725.

For the sequence TACCACCTCAGGATGTCTGAACCACATGCAAGCAGG, the ETS1 binding intensity was 571.

For the sequence GCCCAGGGAAGCACTTCCTGCGGGGCGCGGTGCAGC, the ETS1 binding intensity was 1270.

As for AGCCAACAGGAAGCTGCAGAGACTAAACCACAGCAA, the ETS1 binding intensity was 4930.
